In PubChem BioAssay (NCI):
This is part of a sample that, as a whole, favours compounds with a hit. Of some 83,000 tested, about 20% had one in any assay.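 Results are percent growth after 48 hours of single-concentration exposure. 100 means growth as in untreated cells, lower positive values show inhibition; negative values down to -100 show cell death.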 Values without a mark were called inactive. Active and inactive are the calls of the source. The calls were made as follows: active = growth percent below 10; inactive = the rest.

Tested on: HL-60(TB) leukemia
Assay: NCI-60 one-dose screen, 48 h (100 = growth as untreated, 0 = no growth, -100 = all killed)
Conditions: 10 µM unless noted

Compound | growth
CC/C(=N\N=C(/CC)c1ccc(Br)cc1)c1ccc(Br)cc1 | 124%
CCOc1c(C#N)nnc2c(C#N)c(NC(=O)c3ccccc3)nn12 | 104%
CC(c1ccccc1)N1C(=O)CSC1=S (configuration not stated) | -40.6% (active)
O=C1NC(SCc2ccc(F)cc2)=N/C1=C/c1cccc(OCc2ccc(Cl)cc2)c1 | 61.5%
CC(C)(C)c1ccc(S(=O)(=O)Oc2ccc(NC(=O)C3CCCCC3)cc2)cc1 | 59.3%
O=C(Nc1ccccc1O)c1ccc(Oc2cccc(C(=O)Nc3ccccc3O)c2)cc1 | -40.4% (active)
C#CCOc1cccc(Nc2ncnc3cc(NC(=O)CCl)ccc23)c1 | -62.2% (active)
C/C(=N\NC(=O)CSc1nc2ccccc2c(=O)n1Cc1ccc(S(N)(=O)=O)cc1)c1ccc(F)cc1 | 101%
O=S(=O)(NCCCNc1nccc(-c2c(-c3cccc(F)c3)nc3occn23)n1)c1cccc2ccccc12 | -26.8% (active)
Nc1ccc2[nH]c(-c3ccccc3)cc(=O)c2c1 | 88.2%
CCN(CC)CCOC(=O)C(c1ccccc1)(c1ccccc1)C(C)C | 91.8%
Cc1ccc(Nc2nc(-c3ccc(F)cc3)c(C#N)c(=O)n2C)cc1 | 90.1%
O=C(CN1C(=O)/C(=C/c2ccco2)SC1=S)NCCc1c[nH]c2ccc(F)cc12 | 95.9%
Cc1nnc2c3nnc(-c4ccc(Cl)cc4)n3c3ccccc3n12 | 101%
COc1ccc(-c2cn[nH]c2-c2cc(OC)c3c(c2)OCCO3)cc1 | -33.2% (active)
COC(=O)c1c(C)[nH]c(/C=C2\N=C(c3ccc[nH]3)C=C2OC)c1C | 4.25% (active)
CCOC(=O)c1c2c(n3ccc(NC(=O)OC(C)(C)C)cc13)C(=O)c1ncccc1C2=O | -34.2% (active)
Cc1ncc(C(=O)Nc2ccc(CN3CCN(C)CC3)c(C(F)(F)F)c2)cc1C#Cc1cncc2ncccc12 | 41.7%
O=C1CSC(c2ccc(O)cc2)N1c1nnc(Cn2cnnc2)o1 (configuration not stated) | 59.1%
COc1ccccc1N1CCN(CCCOc2ccc(OCCCN3CCN(c4ccccc4OC)CC3)c(C(=O)c3cc(OC)c(OC)c(OC)c3)c2)CC1 | 101%
COc1cccc(-c2nc3sccn3c2-c2ccnc(NCCNS(=O)(=O)c3c(Cl)cccc3Cl)c2)c1 | 25.9%
N#Cc1ccc(N2Cc3cc(Cl)ccc3OC3=C2C(=O)N(Cc2ccccc2)C3=O)cc1 | -48.2% (active)
COc1ccccc1/C=C1\Oc2cc(OCCN3CCC(Cc4ccccc4)CC3)ccc2C1=O | 97.1%

Compound | growth
Cn1cnc([N+](=O)[O-])c1N1c2ccncc2Sc2ccncc21 | 87.5%
COc1cccc(NC(=O)Cn2cc3c(=O)oc4ccccc4c3n2)c1 | 107%
Cc1cc(=O)oc2cc(Oc3nc(-c4ccc(Cl)cc4)cn4c(-c5ccc(Cl)cc5)cnc34)ccc12 | 86.8%
Nc1c(C(=O)Nc2ccccc2)sc2nc3c(cc12)C(=O)CCC3 | 19.4%
Cc1cc2c(-c3nc4ccccc4n3C)c(O)c(O)cc2c(O)c1-c1c(C)cc2c(-c3nc4ccccc4n3C)c(O)c(O)cc2c1O | 76.7%
COc1ccc(-n2nc(C)c3c(Oc4ccc(NC(=O)Nc5c(Cl)cccc5Cl)cc4)ncnc32)cc1 | 100%
COc1ccc(-c2nnc(SCC(=O)Nc3ccc(C(=O)/C=C/c4ccc(OC)c(OC)c4)cc3)o2)cc1 | 74.7%
CC(=O)O[C@H]1CC[C@]2(C)[C@H]3CC=C4[C@@H]5CC(C)(C)CC[C@]5(C(=O)OCC(COC(=O)C(Cl)Cl)(COC(=O)C(Cl)Cl)NC(=O)C(Cl)Cl)CC[C@@]4(C)[C@]3(C)CC[C@H]2C1(C)C | 33.1%
c1csc(C2=NN3C(C2)c2ccccc2OC3c2ccncc2)c1 (configuration not stated) | 97.8%
COc1ccccc1-n1c(-c2cc(O)ccc2C)cn2c3c(=O)[nH]c(=O)n(C)c3nc12 | 110%
CCN(CC)CCCOc1ccc2ncnc(Nc3ccc(Oc4cccc(C(F)(F)F)c4)c(Cl)c3)c2c1 | -45.2% (active)
CN(C)CCOc1nc2c3ccncc3cc(-c3cccc(Cl)c3)c2c2cnccc12 | 33.4%
COc1cc(C2CC(c3ccc4c(c3)OCO4)=NN2C=O)cc(OC)c1OC (configuration not stated) | 0.568% (active)
COc1cc(N2C(=O)C=CC2=O)ccc1N1C(=O)C=CC1=O | 82.9%
CC1CCC(C)(C)c2ccccc21 (configuration not stated) | 109%
COc1cc(C2C(C#N)=C(N)Oc3cc(O)ccc32)cc(OC)c1OC (configuration not stated) | -26% (active)
O=CN1N=C(c2cccc(Nc3ccncc3)c2)CC1c1ccc2c(c1)OCO2 (configuration not stated) | 85.5%
S=C(Cc1ccc(-c2ccccc2)cc1)N1CCOCC1 | 98.9%
COc1cc(C2C3=C(COC3=O)N(CCO)c3cc4c(cc32)OCCO4)cc(OC)c1OC (configuration not stated) | -21.8% (active)
CC(C)(C)OC(=O)CN1CCc2c(sc3ncnc(N4CCN(c5ccc(F)cc5)CC4)c23)C1 | 99.5%
OC(c1cc2cc(Br)ccc2c2cc(Br)ccc12)C1CCCCN1 (configuration not stated) | -61.8% (active)
Cc1ccc(S(=O)(=O)n2cc(C(=O)C(=O)N3CCOCC3)c3ccccc32)cc1 | 66.6%
CC(C)(C)c1ccc(S(=O)(=O)N[C@H]2CC[C@H]3[C@@H]4CCc5cc(O)ccc5[C@H]4CC[C@]23C)cc1 | 23%

Compound | growth
CCCCNCC(O)c1cc2c(Cl)cc(Cl)cc2c2cc(C(F)(F)F)ccc12 (configuration not stated) | -59.2% (active)
Nc1c(C(=O)Nc2ccccn2)sc2nc3c(cc12)CCCCC3 | -9.45% (active)
COc1ccc(-c2nnc(COc3ccc(Cl)cc3Cl)o2)cc1OC | 89.3%
O=C(/C=C/c1cccc(Oc2ccccc2)c1)c1ccc(Nc2nc(Nc3ccc(F)cc3)nc(Nc3ccc(Cl)cc3)n2)cc1 | -38.2% (active)
Cc1cnc([C@]23CC[C@@H](C)[C@H](C)[C@H]2C2=CC[C@@H]4[C@@]5(C)Cc6c([nH]c7ccccc67)C(C)(C)[C@@H]5CC[C@@]4(C)[C@]2(C)CC3)o1 | 38.2% [100 µM]
COc1ccc(Nc2nc(N)nc3c2CCN(Cc2ccc(OC)cc2OC)C3=O)cc1 | 59.1%
COc1ccc(/C=C/C(=O)c2cc3c(N)c(C(=O)Nc4ccccc4C)sc3nc2C)cc1 | 10.7%
COc1ccccc1NC(=O)c1cc2cc(Br)ccc2cc1O | -33.7% (active)
NNC(=S)N/N=C/c1ccccn1 | 1% (active)
O=C(c1ccccc1)C1OC1C(=O)c1ccccc1 (configuration not stated) | 22.8%
CC(C)NCC(O)COc1ccc(CC(N)=O)cc1 (configuration not stated) | 101%
CCc1c(C(=O)Nc2ccc3ccccc3c2)[nH]c(C)c1C(C)=O | 99.7%
O=S(=O)(Nc1cc(Cl)ccc1Cl)c1ccc(-c2cnc(C3CC3)o2)cc1 | 0.302% (active)
CCSc1ccnc(N)n1 | 108%
CCn1nc(C#Cc2c(C)ccc3c(Nc4ccc(Cl)cc4)nccc23)c2c(N)ncnc21 | -16% (active)
Cn1cc(-c2nc(-c3c[nH]c4ncccc34)cs2)c2cccnc21 | 48.1%
COC1=C(OC)C(=O)C(CCCCCCCCCCO)=C(C)C1=O | 76.8%
CCCCS(=O)(=O)Oc1ccc(-c2nc(C)c(C(=O)OCC)s2)cc1C=O | 37.7%
C=C(C)[C@@H]1CC[C@]2(C(=O)N3CCN(C)CC3)CC[C@]3(C)[C@H](CC[C@@H]4[C@@](C)(CCC(=O)O)[C@H](C(=C)C)CC[C@]43C)[C@@H]12 | 82.5%
CN(C)C(=S)N=Nc1c(O)[nH]c2ccccc12 | -40.3% (active)
COc1ccc(C(=O)c2cc(C)c(OC)c(C)c2)c(OC)c1OC(=O)C(Cl)Cl | -35.7% (active)
